Results as given in PubChem BioAssay AID1159580 (chemical genetic matrix, 2015).
Several values for one entry are separate records, joined by “and”; a condition that tells them apart may be missing. Identical values can stand only once. Hit rate of the full screen: of about 5,500 compounds, about 2,000 (36%) were called active. About 18% were inconclusive and are not listed. No stated cut-off is given here; in the data, active means normalized growth mostly below about 0.91 (no sharp cut-off); inconclusive means no clear call, values can overlap the other calls; inactive means mostly above about 0.92. The list shows a part of the results.

Test: chemical genetic growth profiling, strain panel (AID 1159580);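 further: tested at 20 µM; growth read once vehicle control cultures reached saturation at 30 °C; 1 = growth at the plate median or of vehicle wells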
Conditions: S. cerevisiae deletion strains, growth OD

Measured: normalized growth

Oc1ccc(/C=C/c2cc(O)cc(O)c2)cc1
0.892 (active) and 0.981 (inactive): locus YHR030C, strain SLT2, stronger effect = lower value
inactive: locus YAL013W, strain DEP1, stronger effect = lower value 0.972 and 1.02 | locus YAL021C, strain ccr4, stronger effect = lower value 0.995 | locus YAL026C, strain drs2, stronger effect = lower value 0.978 | locus YAL030W, strain snc1, stronger effect = lower value 0.99 | locus YAL040C, strain CLN3, stronger effect = lower value 0.987 | locus YBL061C, strain skt5, stronger effect = lower value 0.992 | locus YBR009C, strain hhf1, stronger effect = lower value 0.968 | locus YBR021W, strain FUR4, stronger effect = lower value 0.961 | locus YBR023C, strain chs3, stronger effect = lower value 0.99 | locus YBR171W, strain sec66, stronger effect = lower value 1.01 | locus YBR229C, strain ROT2, stronger effect = lower value 1.02 | locus YBR231C, strain swc5, stronger effect = lower value 0.988 | locus YBR279W, strain paf1, stronger effect = lower value 0.988 | locus YCL011C, strain gbp2, stronger effect = lower value 0.996 | locus YCL016C, strain dcc1, stronger effect = lower value 0.99 | locus YCL029C, strain bik1, stronger effect = lower value 0.929 | locus YCL061C, strain MRC1 (second series), stronger effect = lower value 0.987 | locus YCL061C, strain MRC1, stronger effect = lower value 0.99 | locus YCL069W, strain vba3, stronger effect = lower value 1.01 | locus YCR088W, strain abp1, stronger effect = lower value 1 | locus YDL005C, strain med2, stronger effect = lower value 0.999 | locus YDL035C, strain GPR1, stronger effect = lower value 0.939 | locus YDL040C, strain nat1, stronger effect = lower value 0.982 | locus YDL074C, strain BRE1, stronger effect = lower value 0.867 | locus YDL101C, strain DUN1, stronger effect = lower value 0.999 | locus YDL134C, strain PPH21, stronger effect = lower value 0.982 | locus YDL185W, strain tfp1, stronger effect = lower value 0.939 | locus YDR001C, strain nth1, stronger effect = lower value 0.999 | locus YDR069C, strain doa4, stronger effect = lower value 0.988 | locus YDR150W, strain NUM1, stronger effect = lower value 0.985 | locus YDR159W, strain sac3, stronger effect = lower value 0.954 | locus YDR162C, strain NBP2, stronger effect = lower value 0.948 | locus YDR297W, strain sur2, stronger effect = lower value 0.977 | locus YDR318W, strain mcm21, stronger effect = lower value 0.983 | locus YDR334W, strain swr1, stronger effect = lower value 0.997 | locus YDR335W, strain msn5, stronger effect = lower value 1.01 | locus YDR363W, strain ESC2, stronger effect = lower value 1.01 | locus YDR388W, stronger effect = lower value 0.962 | locus YDR392W, strain spt3, stronger effect = lower value 0.842 | locus YEL003W, strain gim4, stronger effect = lower value 0.992 | locus YEL037C, strain rad23, stronger effect = lower value 1.01 | locus YEL061C, strain CIN8 (second series), stronger effect = lower value 1.01 | locus YEL061C, strain CIN8, stronger effect = lower value 0.986 | locus YER002W, strain NOP16, stronger effect = lower value 0.98 | locus YER015W, strain faa2, stronger effect = lower value 0.986 | locus YER016W, strain bim1, stronger effect = lower value 0.994 | locus YER110C, stronger effect = lower value 0.98 | locus YER111C, strain swi4, stronger effect = lower value 1.01 | locus YER155C, strain BEM2 (second series), stronger effect = lower value 0.986 | locus YER155C, strain BEM2, stronger effect = lower value 1.02 | locus YER167W, strain BCK2, stronger effect = lower value 1.01 | locus YFR010W, strain ubp6, stronger effect = lower value 0.984 | locus YGL167C, strain pmr1, stronger effect = lower value 0.978 | locus YGL173C, strain kem1, stronger effect = lower value 0.994 | locus YGL227W, strain vid30, stronger effect = lower value 0.991 | locus YGL240W, strain doc1, stronger effect = lower value 1 | locus YGL248W, strain PDE1, stronger effect = lower value 0.965 | locus YGL253W, strain hxk2, stronger effect = lower value 0.968 | locus YGR078C, strain PAC10, stronger effect = lower value 0.959 | locus YGR135W, strain pre9, stronger effect = lower value 0.936 | locus YGR252W, strain gcn5, stronger effect = lower value 0.853 | locus YHR013C, strain ard1, stronger effect = lower value 1.04 | locus YHR027C, strain rpn1, stronger effect = lower value 0.989 | locus YHR079C, strain IRE1 (second series), stronger effect = lower value 0.981 | locus YHR079C, strain IRE1, stronger effect = lower value 0.978 | locus YHR094C, strain hxt1, stronger effect = lower value 0.981 | locus YHR129C, strain ARP1, stronger effect = lower value 0.972 | locus YHR142W, strain chs7, stronger effect = lower value 0.987 | locus YHR200W, strain rpn10, stronger effect = lower value 0.93 | locus YIL066C, strain RNR3, stronger effect = lower value 0.987 | locus YIL073C, strain SPO22, stronger effect = lower value 0.896 | locus YIL125W, strain kgd1, stronger effect = lower value 0.952 | locus YIR030C, strain dcg1, stronger effect = lower value 0.964 | locus YJL092W, strain hpr5, stronger effect = lower value 0.995 | locus YJL095W, strain BCK1 (second series), stronger effect = lower value 0.987 | locus YJL115W, strain asf1, stronger effect = lower value 1 | locus YJL129C, strain trk1, stronger effect = lower value 0.903 | locus YJL134W, strain LCB3, stronger effect = lower value 1.01 | locus YJL154C, strain vps35, stronger effect = lower value 1 | locus YJL164C, strain tpk1, stronger effect = lower value 1.01 | locus YJL166W, strain qcr8, stronger effect = lower value 0.998 | locus YJL168C, strain set2, stronger effect = lower value 0.973 | locus YJL187C, strain SWE1 (second series), stronger effect = lower value 0.934 | locus YJL187C, strain SWE1, stronger effect = lower value 0.986 | locus YJR043C, strain POL32, stronger effect = lower value 0.946 | locus YJR066W, strain TOR1, stronger effect = lower value 0.939 | locus YJR075W, strain HOC1, stronger effect = lower value 0.986 and 1.01 | locus YKL068W, stronger effect = lower value 0.977 | locus YKL085W, strain MDH1 (second series), stronger effect = lower value 0.982 | locus YKL085W, strain MDH1, stronger effect = lower value 0.982 | locus YKL160W, strain elf1, stronger effect = lower value 1 | locus YKL190W, strain CNB1, stronger effect = lower value 0.992 | locus YKR026C, strain gcn3, stronger effect = lower value 0.991 | locus YKR091W, strain srl3, stronger effect = lower value 0.995 | locus YLL001W, strain dnm1, stronger effect = lower value 1.01 | locus YLL026W, stronger effect = lower value 0.99 | locus YLL041C, strain sdh2, stronger effect = lower value 0.991 | locus YLR027C, strain aat2, stronger effect = lower value 0.994 | locus YLR039C, strain RIC1, stronger effect = lower value 0.87 | locus YLR058C, strain SHM2, stronger effect = lower value 0.972 | locus YLR102C, strain apc9, stronger effect = lower value 0.997 | locus YLR113W, strain HOG1, stronger effect = lower value 1.04 | locus YLR221C, strain rsa3, stronger effect = lower value 0.972 | locus YLR258W, strain gsy2, stronger effect = lower value 0.986 | locus YLR262C, strain YPT6, stronger effect = lower value 0.877 | locus YLR268W, strain sec22, stronger effect = lower value 0.894 | locus YLR320W, strain mms22, stronger effect = lower value 0.971 | locus YLR330W, strain CHS5, stronger effect = lower value 0.998 | locus YLR342W, strain FKS1 (second series), stronger effect = lower value 0.946 | locus YLR342W, strain FKS1, stronger effect = lower value 0.993 | locus YLR357W, strain rsc2, stronger effect = lower value 0.976 | locus YLR370C, strain arc18, stronger effect = lower value 1.01 | locus YLR384C, strain iki3, stronger effect = lower value 0.996 | locus YML016C, strain PPZ1, stronger effect = lower value 0.993 | locus YML032C, strain rad52, stronger effect = lower value 0.938 | locus YML120C, strain ndi1, stronger effect = lower value 0.956 | locus YML124C, strain tub3, stronger effect = lower value 0.993 | locus YMR058W, strain fet3, stronger effect = lower value 0.975 | locus YMR078C, strain ctf18, stronger effect = lower value 0.96 | locus YMR125W, strain sto1, stronger effect = lower value 0.999 | locus YMR129W, stronger effect = lower value 0.996 | locus YMR205C, strain PFK2, stronger effect = lower value 0.976 | locus YMR223W, strain ubp8, stronger effect = lower value 0.923 | locus YMR231W, strain pep5, stronger effect = lower value 1 | locus YMR263W, strain SAP30, stronger effect = lower value 0.997 | locus YNL067W, strain RPL9B, stronger effect = lower value 0.979 | locus YNL071W, strain lat1, stronger effect = lower value 0.988 | locus YNL175C, strain NOP13, stronger effect = lower value 0.958 | locus YNL183C, strain NPR1, stronger effect = lower value 0.962 | locus YNL197C, strain WHI3, stronger effect = lower value 0.966 | locus YNL209W, strain ssb2, stronger effect = lower value 0.979 | locus YNL224C, strain SQS1, stronger effect = lower value 0.974 | locus YNL233W, strain BNI4, stronger effect = lower value 0.924 | locus YNL248C, strain rpa49, stronger effect = lower value 0.983 | locus YNL250W, strain rad50, stronger effect = lower value 0.971 | locus YNL271C, strain bni1, stronger effect = lower value 0.951 | locus YNL298W, strain CLA4, stronger effect = lower value 0.92 | locus YNL307C, strain MCK1, stronger effect = lower value 0.99 | locus YNL322C, strain KRE1 (second series), stronger effect = lower value 0.998 | locus YNR049C, strain mso1, stronger effect = lower value 1.01 | locus YOL012C, strain htz1 0.774 | locus YOR001W, strain rrp6, stronger effect = lower value 0.985 | locus YOR061W, strain CKA2, stronger effect = lower value 0.995 | locus YOR069W, strain VPS5, stronger effect = lower value 0.998 | locus YOR070C, strain gyp1, stronger effect = lower value 0.986 | locus YOR080W, strain dia2, stronger effect = lower value 0.994 | locus YOR083W, strain WHI5 (second series), stronger effect = lower value 0.98 | locus YOR083W, strain WHI5, stronger effect = lower value 0.965 | locus YOR106W, strain vam3, stronger effect = lower value 0.982 | locus YOR136W, strain idh2, stronger effect = lower value 0.965 | locus YOR144C, strain elg1, stronger effect = lower value 0.963 | locus YOR231W, strain MKK1, stronger effect = lower value 0.98 | locus YOR265W, strain rbl2, stronger effect = lower value 0.985 | locus YOR270C, strain vph1, stronger effect = lower value 0.963 | locus YOR290C, strain snf2, stronger effect = lower value 0.95 | locus YOR316C, strain cot1, stronger effect = lower value 0.982 | locus YPL051W, strain arl3, stronger effect = lower value 0.983 | locus YPL055C, strain LGE1, stronger effect = lower value 0.894 | locus YPL078C, strain atp4, stronger effect = lower value 0.994 | locus YPL106C, strain sse1, stronger effect = lower value 1.02 | locus YPL240C, strain hsp82, stronger effect = lower value 0.988 | locus YPL241C, strain CIN2, stronger effect = lower value 0.985 | locus YPL256C, strain CLN2, stronger effect = lower value 0.975 | locus YPR119W, strain clb2, stronger effect = lower value 0.981 | locus YPR141C, strain kar3, stronger effect = lower value 0.973 | locus YPR167C, strain met16, stronger effect = lower value 0.978
active: locus YDL192W, strain arf1, stronger effect = lower value 0.865 | locus YDR101C, strain arx1, stronger effect = lower value 0.873 | locus YDR137W, strain rgp1, stronger effect = lower value 0.681 | locus YDR195W, strain ref2 1.18 [resistant] | locus YDR502C, strain sam2, stronger effect = lower value 0.895 | locus YGL078C, strain dbp3, stronger effect = lower value 0.895 | locus YGL086W, strain mad1, stronger effect = lower value 0.897 | locus YKL009W, strain mrt4, stronger effect = lower value 0.779 | locus YKR001C, strain vps1, stronger effect = lower value 0.692 | locus YLR262C, strain YPT6 (second series), stronger effect = lower value 0.822 | locus YLR371W, strain rom2, stronger effect = lower value 0.766 | locus YLR418C, strain cdc73, stronger effect = lower value 0.686 | locus YMR307W, strain GAS1, stronger effect = lower value 0.538 | locus YNR052C, strain pop2, stronger effect = lower value 0.833 | locus YOL147C, strain pex11, stronger effect = lower value 0.926 | locus YOR184W, strain ser1, stronger effect = lower value 0.729 | locus YPR163C, strain tif3, stronger effect = lower value 0.909 | strain wtn01, stronger effect = lower value 0.895
0.406 (active) and 1.01 (inactive): locus YJL095W, strain BCK1, stronger effect = lower value
